Experiment [1] can be described thus: qHTS assay to identify small molecule agonists of the estrogen receptor alpha (ER-alpha) signaling pathway in the presence of an antagonist - cell viability counter screen (AID 1259386).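 Further: cells exposed to compounds for 22 h at 37 °C before the viability read; nearly all actives have a fitted effect of over 30% in size.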 Further: potency means the concentration at half of the fitted maximal effect. Summed up: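 The test measures whether compounds kill ER-alpha reporter cells (VM7Luc4E2) under antagonist co-treatment (ICI-182,780, 10.0nM). Fluorescence from CellTiter-Fluor is read after a 22hr exposure.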

Experiment [2] can be described thus: qHTS assay to identify small molecule antagonists of the progesterone receptor (PR) signaling pathway - cell viability counter screen (AID 1346798). Further: series mostly up to about 92 µM; nearly all actives have a fitted effect of over 50% in size. Summed up: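 Cytotoxicity read as CellTiter-Glo luminescence (30 min, room temperature) in the same wells as the beta-lactamase readout. HEK293T PR-UAS-bla cells in charcoal-stripped 2% FBS received compound and R5020, then 16 h at 37C, 5% CO2.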
(In general: In qHTS, concentration-response curves come from the screen itself.)

Experiment [3] can be described thus: qHTS assay to identify small molecule agonists of the progesterone receptor (PR) signaling pathway - cell viability counter screen (AID 1346799; calls by dose curve; further: nearly all actives have a fitted effect of over 45% in size). Summed up:
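Cytotoxicity measured by CellTiter-Glo luminescence (30 min, RT) in the same wells as the PR beta-lactamase agonist read. Those HEK293T cells had 16 h compound treatment at 37 C in 2% charcoal-stripped FBS medium.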

A short description of experiment [4]: qHTS assay to identify small molecule antagonists of the TGF-beta/Smad signaling pathway - cell viability counter screen (AID 1346824). Further: nearly all actives have a fitted effect of over 50% in size. Summed up:
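Cytotoxicity counter-screen run in the same wells as the beta-lactamase Smad reporter read: CellTiter-Glo luminescence after 30 min at room temperature. HEK 293T SBE-bla cells had 5 hr compound exposure at 37 C with TGF-beta1 (0.25 ng/mL stock).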

Experiment [5] in a line: qHTS assay to identify small molecule agonists of the TGF-beta/Smad signaling pathway - cell viability counter screen (AID 1346829). Further: top concentration of the series differs between compounds; nearly all actives have a fitted effect of over 45% in size. A digest of the protocol: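 In parallel with the Smad reporter read, viability of HEK 293T cells stably carrying SBE-bla is quantified by ATP luminescence following 5 hr compound treatment.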
Experiment [6] in a line: qHTS assay to identify small molecule agonists of the TGF-beta/Smad signaling pathway (AID 1346859; active means well fitted activation curve with a large enough effect in the signal ratio in the repeat runs, not every such curve was filed as active; the % refers to the signal ratio; further: series mostly up to about 77 µM). Summed up:
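Fluorescence (ex 405 nm; em 460 and 530 nm) was read 2 h after LiveBLAzer FRET substrate at RT. The preceding compound treatment of overnight-plated SBE-bla HEK293T cells lasted 5 h at 37 C.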

Experiment [7] concerns the target Thyrotropin-releasing hormone receptor (Homo sapiens) (UniProt P34981). In words: qHTS assay to identify small molecule antagonists of the thyrotropin-releasing hormone receptor (TRHR) signaling pathway (AID 1346877; active means well fitted inhibition curve with a large enough effect in the repeat runs, not every such curve was filed as active; further: series mostly up to about 51 µM). A digest of the protocol:
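Overnight-plated (18 h, 37 °C) HEK293 cells expressing TRHR were dye-loaded 2 h, treated with compound, then stimulated with TRH at 1 nM final. Fluorescence intensity was captured every second for 3 min.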

Experiment [8] shares this target. In words: qHTS assay to identify small molecule agonists of the thyrotropin-releasing hormone receptor (TRHR) signaling pathway (AID 1346891; calls by dose curve; further: series mostly up to about 58 µM). Summed up:
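Agonist-mode intracellular calcium readout: kinetic fluorescence over 3 min at 1 s intervals after compound addition to TRHR-HEK293 cells (18 h seeded, 2 h dye-loaded at 37 C). Fifteen concentrations, triplicates.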

The nature of experiment [9]: Human pregnane X receptor (PXR) small molecule agonists, qHTS cell viability counter screen (AID 1346977). Further: nearly all actives have a fitted effect of over 50% in size. Further: potency means the concentration at half of the fitted maximal effect. A digest of the protocol: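 Same-well viability read: CellTiter-Fluor added after 23 hr compound exposure, fluorescence measured 1 hr later. Cells were PXR-Luc HepG2 seeded at 2,000/well in 5% charcoal-stripped FBS medium, rested 5 hr before dosing at 37 C.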
Experiment [10] is described as follows: Caspase-3/7 induction in HepG2 cells by small molecules, qHTS assay (AID 1346978). Further: nearly all actives have a fitted effect of over 15% in size. Summed up: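 Caspase-3/7 induction was measured by Caspase-Glo 3/7 luminescence (30 min, room temperature) after a 17 hr compound exposure of wild-type HepG2 cells seeded at 2,000 per well and pre-incubated 5 hr.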
Experiment [11] can be described thus: Caspase-3/7 induction in CHO-K1 cells by small molecules, qHTS cell viability counter screen (AID 1346979). Further: nearly all actives have a fitted effect of over 35% in size. Further: potency means the concentration at half of the fitted maximal effect. A digest of the protocol: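 Cytotoxicity counter screen: CellTiter-Fluor added to compound-treated wild-type CHO-K1 cells at 16 h (37C, 5% CO2), fluorescence measured 1 h later; same wells as caspase-3/7 measurement.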
The nature of experiment [12]: Caspase-3/7 induction in HepG2 cells by small molecules, qHTS cell viability counter screen (AID 1346981). Further: nearly all actives have a fitted effect of over 30% in size. Further: potency means the concentration at half of the fitted maximal effect. Summed up:
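Treatment of HepG2 cells with DMSO-delivered compounds ran 16 hr at 37 C following a 5-hr pre-incubation of 2,000 cells/well. CellTiter-Fluor fluorescence, read after 1 hr, served as the viability measure in a qHTS format.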

Experiment [13] addresses Cytochrome P450 2D6 (Homo sapiens) (UniProt P10635). In words: Cytochrome P450 Family 2 Subfamily D Member 6 (CYP2D6) small molecule antagonists: luciferase reporter qHTS assay (AID 1671196). Further: series mostly up to about 120 µM; nearly all actives have a fitted effect of over 50% in size. Summed up: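 Chemicals tested for interference with CYP2D6 activity; proluciferin substrate, NADPH regeneration, 1 h at room temperature, luminescent detection.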
(In general: Reporter assays use an easily measured gene product as a stand-in for the process of interest.)

Experiment [14] is described as follows: Caspase-3/7 induction in CHO-K1 cells by small molecules, qHTS assay (AID 1346980). Further: nearly all actives have a fitted effect of over 15% in size. Summed up: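 Luminescent Caspase-Glo 3/7 read (30min, room temperature) quantified apoptosis induction. Cells were wild-type CHO-K1, treated with compound for 17hr at 37 C and 5% CO2.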
Experiment [15] addresses Nuclear receptor subfamily 1 group I member 2 (Homo sapiens) (UniProt O75469). In words: Human pregnane X receptor (PXR) small molecule agonists, qHTS assay (AID 1346982). Further: nearly all actives have a fitted effect of over 35% in size. Further: potency means the concentration at half of the fitted maximal effect. Summed up:
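Stable HepG2 line reporting PXR-mediated CYP3A4 expression via luciferase. Treatment: 24 hr with compounds in DMSO at 37 C. Detection: ONE-Glo luminescence.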

The target in experiment [16] is Progesterone receptor (Homo sapiens) (UniProt P06401). In words: qHTS assay to identify small molecule antagonists of the progesterone receptor (PR) signaling pathway (AID 1346795; active means well fitted inhibition curve with a large enough effect in the signal ratio in the repeat runs, not every such curve was filed as active; the % refers to the signal ratio; further: potency means the concentration at half of the fitted maximal effect). A digest of the protocol:
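Antagonist mode with agonist R5020 at 1 nM final and 16 hr incubation at 37C. Reporter was beta-lactamase driven by UAS in HEK293T (PR-UAS-bla), 2% charcoal-stripped serum; signal from LiveBLAzer FRET substrate, 2 hr at room temperature.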

In experiment [17] the target is Nuclear receptor subfamily 1 group I member 2 (Rattus norvegicus) (UniProt Q9R1A7). In words: Rat pregnane X receptor (rPXR) activation by small molecules, qHTS assay (AID 1346983). Further: nearly all actives have a fitted effect of over 20% in size. As to conditions: rPXR luciferase reporter cells, One-Glo luminescence, 24 h; stronger effect = higher value. A digest of the protocol:
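Luminescent readout (One-Glo luciferase, 30 min room temperature) followed 24 hr compound treatment at 37 C of rPXR cells plated 2,000 per well and preincubated 5hr; qHTS format with compounds delivered in DMSO.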

Experiment [18] concerns the target Nuclear receptor subfamily 1 group I member 2 (Homo sapiens) (UniProt O75469). In words: Human pregnane X receptor (PXR) activation by small molecules, qHTS assay (AID 1346985). Further: nearly all actives have a fitted effect of over 40% in size. A digest of the protocol: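 DPX-2 cells (HepG2 co-transfected with a PXR response element and a CYP3A4-promoter luciferase construct) were seeded at 2,000 per well, rested 5 hr at 37C, then exposed to DMSO-dissolved compounds for 24 hr. Activation was read as luciferase luminescence.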

Unmarked numbers belong to inactive results. Results filed as inconclusive are left out. Active and inactive are the calls of the source. Unless noted, the call rests on the fitted dose curve; in most records, active means well fitted curve in the direction sought with a large enough effect in the repeat runs; inconclusive means weak or mixed curves; inactive means no such curve, though single readings can be large; an effect the other way counts as inactive or inconclusive.
On the % scale 0 is the no-effect control and ±100 the full control effect.

Nuclear receptor subfamily 1 group I member 2 (Homo sapiens), sequence (O75469 whole entry, looked up): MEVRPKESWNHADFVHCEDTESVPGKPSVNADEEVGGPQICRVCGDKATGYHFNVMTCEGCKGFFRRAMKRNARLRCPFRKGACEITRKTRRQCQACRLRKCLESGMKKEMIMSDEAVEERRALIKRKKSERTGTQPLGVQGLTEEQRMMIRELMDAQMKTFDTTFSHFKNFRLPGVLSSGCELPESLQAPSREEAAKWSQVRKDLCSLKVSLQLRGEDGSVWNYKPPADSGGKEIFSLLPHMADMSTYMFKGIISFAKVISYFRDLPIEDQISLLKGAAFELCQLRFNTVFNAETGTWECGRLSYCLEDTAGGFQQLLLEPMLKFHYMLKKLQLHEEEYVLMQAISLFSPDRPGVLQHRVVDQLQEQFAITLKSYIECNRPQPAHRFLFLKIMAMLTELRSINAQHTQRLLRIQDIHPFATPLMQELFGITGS
Progesterone receptor (Homo sapiens), sequence (P06401 whole entry, looked up): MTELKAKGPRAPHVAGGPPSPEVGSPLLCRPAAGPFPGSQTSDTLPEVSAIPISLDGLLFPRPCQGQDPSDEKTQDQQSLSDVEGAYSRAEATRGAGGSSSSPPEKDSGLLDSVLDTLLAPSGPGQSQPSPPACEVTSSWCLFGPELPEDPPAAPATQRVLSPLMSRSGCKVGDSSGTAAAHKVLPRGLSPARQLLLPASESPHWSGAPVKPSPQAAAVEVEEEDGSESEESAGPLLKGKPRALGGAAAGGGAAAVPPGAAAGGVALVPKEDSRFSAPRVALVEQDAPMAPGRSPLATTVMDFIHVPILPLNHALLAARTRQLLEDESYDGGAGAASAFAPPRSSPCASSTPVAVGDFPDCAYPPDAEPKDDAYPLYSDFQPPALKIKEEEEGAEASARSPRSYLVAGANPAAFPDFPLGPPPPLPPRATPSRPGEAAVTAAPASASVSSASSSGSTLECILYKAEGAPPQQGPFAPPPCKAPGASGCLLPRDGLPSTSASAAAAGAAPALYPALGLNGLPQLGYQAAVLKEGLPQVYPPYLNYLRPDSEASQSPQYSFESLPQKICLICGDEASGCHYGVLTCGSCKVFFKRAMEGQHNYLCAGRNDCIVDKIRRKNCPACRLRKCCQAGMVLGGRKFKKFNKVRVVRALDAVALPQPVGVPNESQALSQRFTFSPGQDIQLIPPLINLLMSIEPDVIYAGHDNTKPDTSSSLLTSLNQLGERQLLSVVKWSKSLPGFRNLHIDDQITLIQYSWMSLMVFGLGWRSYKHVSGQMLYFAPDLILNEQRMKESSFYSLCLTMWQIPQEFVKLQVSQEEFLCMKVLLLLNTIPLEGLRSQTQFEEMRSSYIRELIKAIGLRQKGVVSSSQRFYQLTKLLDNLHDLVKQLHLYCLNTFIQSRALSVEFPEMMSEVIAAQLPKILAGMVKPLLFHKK
Cytochrome P450 2D6 (Homo sapiens), sequence (P10635 whole entry, looked up): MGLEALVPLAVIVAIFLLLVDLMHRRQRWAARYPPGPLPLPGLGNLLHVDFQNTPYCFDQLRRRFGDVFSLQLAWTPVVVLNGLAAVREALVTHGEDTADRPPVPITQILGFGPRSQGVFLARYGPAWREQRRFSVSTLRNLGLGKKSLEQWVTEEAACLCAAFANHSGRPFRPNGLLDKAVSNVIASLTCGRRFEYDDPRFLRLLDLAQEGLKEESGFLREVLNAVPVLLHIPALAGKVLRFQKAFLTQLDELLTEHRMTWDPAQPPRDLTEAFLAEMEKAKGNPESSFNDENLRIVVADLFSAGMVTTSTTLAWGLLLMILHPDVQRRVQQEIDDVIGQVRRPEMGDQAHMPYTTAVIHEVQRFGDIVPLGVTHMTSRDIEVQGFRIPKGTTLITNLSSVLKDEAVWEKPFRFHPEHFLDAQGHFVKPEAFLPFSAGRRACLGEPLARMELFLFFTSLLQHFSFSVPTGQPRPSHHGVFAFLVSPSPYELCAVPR
Thyrotropin-releasing hormone receptor (Homo sapiens), sequence (P34981 whole entry, looked up): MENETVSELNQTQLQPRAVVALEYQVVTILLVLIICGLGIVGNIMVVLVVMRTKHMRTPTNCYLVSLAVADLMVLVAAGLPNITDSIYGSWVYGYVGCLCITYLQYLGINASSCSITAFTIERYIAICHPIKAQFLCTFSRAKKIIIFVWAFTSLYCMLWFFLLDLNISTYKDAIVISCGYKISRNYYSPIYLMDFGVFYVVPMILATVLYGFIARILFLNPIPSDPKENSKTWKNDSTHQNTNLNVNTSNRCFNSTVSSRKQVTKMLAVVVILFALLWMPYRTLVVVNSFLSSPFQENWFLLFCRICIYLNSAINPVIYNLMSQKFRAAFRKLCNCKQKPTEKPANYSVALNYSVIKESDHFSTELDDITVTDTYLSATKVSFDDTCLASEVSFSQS
Nuclear receptor subfamily 1 group I member 2 (Rattus norvegicus), sequence (Q9R1A7 whole entry, looked up): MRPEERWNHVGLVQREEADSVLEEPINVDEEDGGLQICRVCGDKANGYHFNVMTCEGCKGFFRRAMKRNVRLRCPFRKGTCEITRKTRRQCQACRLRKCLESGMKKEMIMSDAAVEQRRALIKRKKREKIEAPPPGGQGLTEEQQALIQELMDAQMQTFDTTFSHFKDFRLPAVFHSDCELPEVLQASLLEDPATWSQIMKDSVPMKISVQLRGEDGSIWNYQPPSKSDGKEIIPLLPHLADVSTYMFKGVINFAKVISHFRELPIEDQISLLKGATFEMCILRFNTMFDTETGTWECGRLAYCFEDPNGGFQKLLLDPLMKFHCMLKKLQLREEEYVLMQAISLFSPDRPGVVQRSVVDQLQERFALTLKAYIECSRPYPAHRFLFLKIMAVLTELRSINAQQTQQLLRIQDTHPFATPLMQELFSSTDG

For `CC(C)(c1cc(Br)c(OCC(Br)CBr)c(Br)c1)c1cc(Br)c(OCC(Br)CBr)c(Br)c1` (stereo not given), the Potency entry in [1], in experiment [2], in experiment [3], in [4], in experiment [5] and in [6] was “inactive” in each case. Also, the Potency result in experiment [7], in [9], in experiment [10], in experiment [11], in experiment [12] and in experiment [13] was “inactive” each time. In addition, the outcome in [8] was inactive.
Consider `Clc1nnc(Cl)c2ccccc12`, for which the Potency entry in [1], in experiment [2], in [3], in [4], in experiment [5] and in experiment [6] was “inactive” in each case. The Potency result in experiment [7], in experiment [9], in experiment [10], in experiment [11], in experiment [14] and in experiment [12] was “inactive” throughout.
`O=C(O)[C@H](O)[C@@H](O)[C@H](O[C@@H]1O[C@H](CO)[C@H](O)[C@H](O)[C@H]1O)[C@H](O)CO`: the Potency entry in [1], in [2], in experiment [3], in experiment [4], in experiment [7] and in experiment [9] was “inactive” each time. In addition, the Potency result in experiment [10], in [11], in experiment [14], in [12], in experiment [15] and in [13] was “inactive” each time. Also, the compound was classed as inactive in [8].
Consider `Cc1c(C)c([N+](=O)[O-])c(C(C)(C)C)c([N+](=O)[O-])c1C`, for which the Potency result in experiment [1], in [2], in [3], in [4], in experiment [5] and in [7] was “inactive” each time. The Potency entry in experiment [9], in [10], in [11], in experiment [12] and in experiment [13] was “inactive” throughout. Moreover, in [8], the outcome was inactive.
`CCCCCCCCCCCCOCCOCCOCCOCCOCCOCCOCCOCCOCCO`: the Potency in experiment [1] was 23.7 µM (active); in [16] it was 23.7 µM (active); in experiment [9], 11.9 µM (active); in [11], 11.9 µM (active); in experiment [12], 29.8 µM (active); in experiment [15], 7.5 µM (active). In addition, the Potency entry in experiment [5], in experiment [6], in [7], in experiment [18] and in experiment [13] was “inactive” throughout. Moreover, the call in experiment [8] was inactive. For the same compound, the max activation in experiment [17] was -18.4%.
Consider `CC(C)(C)c1csc(-c2cc3cc(OCc4ccccc4CC(=O)O)ccc3o2)n1`, for which the Potency result in experiment [1], in experiment [4], in [5], in [7], in experiment [10] and in [14] was “inactive” each time. Further, the Potency result in experiment [13] is “inactive”. In addition, the Potency was 43.3 µM (active) in [16]; 61.1 µM (active) in experiment [9]; 61.1 µM (active) in experiment [11]; 68.6 µM (active) in experiment [12]; 61.1 µM (active) in experiment [15]. The call in [8] was inactive.
Regarding `C1CCC(SSC2CCCCC2)CC1`, the Potency result in [1], in [16], in [2], in [4], in experiment [6] and in [9] was “inactive” each time. Moreover, the Potency entry in experiment [10], in experiment [11], in [14], in experiment [12] and in [13] was “inactive” in each case.
Consider `O=C(Oc1ccccc1)Oc1ccccc1`, for which the Potency result in experiment [1], in experiment [2], in experiment [4], in experiment [5], in [6] and in experiment [7] was “inactive” throughout. Moreover, the Potency entry in experiment [9], in [10], in [11], in experiment [14], in experiment [12] and in experiment [13] was “inactive” each time. Also, in experiment [8], the compound was called inactive.

The values are drawn from PubChem BioAssay (Tox21).
